Compound activity deposited in PubChem BioAssay by National Center for Advancing Translational Sciences (NCATS).
TrxR1 substrate = substrates of rat thioredoxin reductase 1; O89049; purified TrxR1 substrate turnover, NADPH consumption readout; Potency, µM (highest dose often 114 µM), inactives show top-dose activity change, negative = substrate turnover; 390,000 compounds, 0.01% hits; also: potency is read from the fitted curve at half-maximal effect; % is scaled to controls: 0 for no effect and ±100 for the full control effect; nearly all actives have a fitted effect of over 50% in size
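Rat TrxR1, dispensed at 90 nM, was prereduced with 400 uM NADPH (final) for 5 min at ~22 deg C, then incubated with compound 15 min before 400 uM selenite. A first-read NADPH fluorescence drop versus no-compound background flagged substrates.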
TrxR1 inh = rat TrxR1 inhibition; O89049; recombinant rTrxR1, NADPH fluorescence consumption, selenite substrate; Potency, µM (doses to about 114 µM), inactives show at the highest dose activity change, negative = inhibition, hits mostly inhibitors; 390,000 compounds, 1% hits; also: potency is read from the fitted curve at half-maximal effect; % is scaled to controls: 0 for no effect and ±100 for the full control effect; nearly all actives have a fitted effect of over 65% in size
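Rat TrxR1 (90 nM in the dispensed reagent) was pre-reduced with 400 uM NADPH for 5 min at room temperature, then incubated with compound for 15 min. After 400 uM selenite was added, NADPH fluorescence (Ex 340/Em 450 nm) was followed for 8 min.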
IL-2 act = activators of IL-2; IL-2 activation reporter assay, cell-based qHTS; stimulated with anti-CD3/CD4/CD28 beads; in transgenic mouse T cells; activation, % (series mostly up to about 46 µM); 360,000 compounds, 0.065% hits; AID 652025; in the data active = activation above about 50%; inconclusive = mostly about 30% to 49%; also: 0% is about no effect
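Screening format: compound pinned onto unstimulated transgenic mouse T cells, 60 min incubation, then anti-CD3/anti-CD4/anti-CD28 bead stimulation for 18 hours at 37 degrees C, followed by EGFP and DsRed detection.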
IDH1 R132H inh = human IDH1 R132H inhibition; O75874; IDH1-R132H enzyme, NADPH consumption, diaphorase/resazurin fluorescence; Potency, µM (highest dose often 76.6 µM), for inactives: top-dose activity change, negative = inhibition, usual class: inhibitors; 390,000 compounds, 0.093% hits; AID 602179; also: potency is read from the fitted curve at half-maximal effect; % is scaled to controls: 0 for no effect and ±100 for the full control effect; nearly all actives have a fitted effect of over 65% in size
Target sequence (O75874 whole entry R132H, stated change not applied): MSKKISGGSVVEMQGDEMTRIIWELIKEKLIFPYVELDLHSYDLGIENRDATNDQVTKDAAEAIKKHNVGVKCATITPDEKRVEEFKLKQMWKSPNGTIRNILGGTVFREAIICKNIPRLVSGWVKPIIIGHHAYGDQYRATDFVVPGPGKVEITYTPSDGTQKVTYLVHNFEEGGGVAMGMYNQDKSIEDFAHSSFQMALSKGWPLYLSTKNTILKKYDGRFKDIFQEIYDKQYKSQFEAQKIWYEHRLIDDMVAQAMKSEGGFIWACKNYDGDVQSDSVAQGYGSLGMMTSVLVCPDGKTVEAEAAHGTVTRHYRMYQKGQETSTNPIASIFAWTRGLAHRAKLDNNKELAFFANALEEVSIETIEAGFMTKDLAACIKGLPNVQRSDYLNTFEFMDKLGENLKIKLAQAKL
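IDH1-R132H (0.5 ug/mL dispensed) in pH 7.5 Tris buffer was preincubated 30 min with compound, then given a substrate mix of 0.016 mM NADPH and 2 mM alpha-KG for 80 min at room temperature; remaining NADPH was read by diaphorase/resazurin fluorescence.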
BRCA1 expr up = increases BRCA1 expression | MCF7-BRCA1-FFLuc reporter, luminescence, 48 h; response scale: scaled: vehicle 0%, 10 µM genistein 100% | Potency, µM (top dose mostly 46.1 µM), for inactives: at the top dose activation, actives largely listed as activators | 380,000 compounds, 1.1% hits | AID 624202; also: potency is read from the fitted curve at half-maximal effect; nearly all actives have a fitted effect of over 80% in size
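MCF7-BRCA1-FFLuc, 2000 cells/well; 2 h attach, 37 °C/5% CO2; compound 48 h; luciferase substrate 15 min; luminescence end-point. Norm. to genistein 10 microM max activation and DMSO; concentration-response curves fitted.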
Giardia killer = Giardia lamblia killing. Giardia lamblia trophozoite viability. activity change, % at 7.66 µM, hits read low. 340,000 compounds, 0.15% hits; in the data active = activity change below about -80%; inconclusive = between about -30% and that limit;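 also: parasites exposed to compound for two days anaerobically before the ATP read; % is scaled to controls: 0 for no effect and ±100 for the full control effect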
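Luminescent ATP signal served as the viability read-out, measured 15-30 min after adding ATP detection reagent to trophozoites that had been incubated with compounds for 48 hrs at 37 deg C anaerobically at 100 cells/well.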
* = called active by the depositor; ? = inconclusive; . = no result given; [ ] = remark or other dose. Only some compounds are listed: those with a hit (about 2.2% of all), similar ones and a draw of the others. Unless noted, calls follow the shape of the dose curve; as a rule, active = well fitted curve in the direction sought with a large enough effect; inconclusive = small, poorly fitted or top-dose-only effect, or another doubt; inactive = no such curve, though single readings can be large; an effect the other way counts as inactive or inconclusive.

SMILES | TrxR1 substrate | TrxR1 inh | IL-2 act | IDH1 R132H inh | BRCA1 expr up | Giardia killer
O=C(CC(C(=O)O)n1ccnc1)c1ccc(Cl)cc1 (stereo not given) | 1% | 1.8µM* | . | . | -15% | .
COc1cccc(NC(=O)/C(C#N)=C\c2cn(Cc3ccc(C)cc3)c3ccccc23)c1 | -1% | 1% | . | 15% | . | .
O=C(Nc1ccc2nccnc2c1)Nc1ccccc1Cl | -6% | 2% | -1 | -6% | 10µM* | -18
COc1ccc(C=NNC(=O)CCCCC(=O)NN=Cc2ccc(OC)cc2)cc1 | -1% | 2% | -1 | 2% | -26% | -1
NC(CO)C(=O)NNCc1ccc(O)c(O)c1O (stereo not given) | 12%[57.1 µM] | 6µM* | 4 | -12% | 4% | -4
CCCOc1ccc(C(=O)CCN2CCCCC2)cc1 | 8% | ? | -1 | 3% | -52% | 0
COc1ccc(C(C)=O)cc1COC(=O)c1ccc(S(=O)(=O)N(C)C)cc1 | 5% | 45µM* | 0 | 4% | -9% | -1
O=C(O)CSc1ncnc2sc(-c3ccccc3)cc12 | 13%[57.1 µM] | 17%[57.1 µM] | -1 | 7% | 16% | 5
CCCCNC(=O)CS(=O)Cc1nc(-c2cccs2)oc1C (stereo not given) | 5%[57.1 µM] | 6.3µM* | -1 | 5% | -2% | 12
O=C(N/N=C/c1ccc2c(c1)OCO2)c1ccc2c(c1)OCO2 | 14% | 24% | -1 | 2% | 8.9µM* | 0
CCCCCCCCCC[n+]1cccc2cc(Br)ccc21 | -3% | 1% | . | . | . | .
CCC(=O)c1ccc(OCc2ccc(C(=O)OC)cc2)cc1 | -1% | -3% | -4 | 5% | -16% | -16
CCOc1ccc(S(=O)(=O)N2CCN(c3ccc(C)cc3C)CC2)c2ccccc12 | 4% | 6% | . | 8% | -14% | .
O=C(CSc1ccc(-c2ccco2)nn1)NCCc1ccccc1 | 3% | 18µM* | 0 | -1% | -15% | -9
Cc1ccccc1C(=O)NC(=S)Nc1ccccc1C(=O)O | 1%[57.1 µM] | 2%[57.1 µM] | 0 | 5% | 2% | -1
O=C(N/N=C/c1cccc([N+](=O)[O-])c1)c1ccc(Br)cc1 | 0% | 0% | 1 | 26% | 3% | 1
O=Cc1sc(=O)n(Cc2cccc(C(=O)O)c2)c1Cl | 6% | 3.2µM* | 4 | 2% | 1% | -2
COc1ccc(CCN2CC(C(=O)N(C)Cc3ccc(C)o3)CCC2=O)cc1 (stereo not given) | 1% | 50µM* | -2 | -6% | 90% | -27
O=C(CCS(=O)(=O)c1nc(-c2cccs2)cc(C(F)(F)F)n1)Nc1cccc(O)c1 | 9%[2.29 µM] | 18µM* | . | 14% | . | .
Cc1c(C)n(Cc2ccc(F)cc2)c2ccc(C(=O)Nc3ccc(Cl)cc3)cc12 | 5%[57.1 µM] | 30%[57.1 µM] | . | 8% | . | .
Cc1ccc(-c2ccc(SCC(=O)NCC3CCCO3)nn2)cc1 (stereo not given) | -5% | 19%[57.1 µM] | 0 | 1% | 61% | -6
CSc1ccc(CNC(=O)C2CCCN(S(=O)(=O)N(C)c3ccc(F)cc3)C2)cc1 (stereo not given) | -1% | 18% | . | 3% | . | .
CC(C)c1ccc(/C=C/C(=O)NCCCc2ccccc2)cc1 | 2%[11.4 µM] | 15% | 4 | -2% | -16% | 23
CC(=O)C1=C(S(=O)(=O)c2ccc(C)cc2)CS(=O)(=O)C1 | -1% | 1.3µM* | -3 | 6% | -14% | -6
O=[N+]([O-])c1c(Nc2ccccc2O)ccc2nonc12 | 10%[57.1 µM] | 21%[57.1 µM] | 13 | 25% | 0% | -1
SMILES | TrxR1 substrate | TrxR1 inh | IL-2 act | IDH1 R132H inh | BRCA1 expr up | Giardia killer
CC(C)(C)n1ncc2c(=O)n(Cc3ccc(F)cc3)cnc21 | 1% | 28%[57.1 µM] | . | . | . | .
CCOC(=O)c1c(-c2ccc(C)o2)csc1NC(=O)CN1CCC(C(N)=O)CC1 | 8% | -48% | 8 | 16% | -39% | 35
CC(C)c1ccc(/C=N/NC(=O)c2c(Cl)cnn2C)cc1 | -10% | -5% | 1 | 2% | 7.1µM* | 7
CC(C)(C)n1ncc2c(=O)n(Cc3ccc(SC(=O)O)cc3Cl)cnc21 | 0% | 2% | . | . | . | .
CCS(=O)(=O)c1ccc(O)c(NC(=O)CCCC(=O)O)c1 | 2%[57.1 µM] | 8%[57.1 µM] | -1 | 5% | 2% | 12
O=C(Nc1nc(-c2ccco2)c(-c2ccco2)s1)C1CCC1 | 4% | ? | 5 | 4% | -40% | 4
COC(=O)C1=C(C)N(CCc2ccc(OC)c(OC)c2)C(=O)/C1=C\N(C)C | 4% | 10µM* | -2 | -1% | 0% | -15
COc1ccc(-n2c(=O)/c(=C\c3cccs3)s/c2=C(/C#N)C(=O)NCCN2CCOCC2)cc1 | 6%[57.1 µM] | 16%[57.1 µM] | 137* | -2% | 0% | 2
CC1=CC(C)(C)N=C(Nc2ccc(C)cc2)S1 | -7% | 5% | 0 | 3% | 13µM* | -17
CC1CCc2onc(C(=O)Nc3ccc(Cl)cc3)c2C1 (stereo not given) | 1% | 24% | . | 10% | . | .
Cc1nc2ccc(NC(=O)N3CCCCC3)cc2s1 | 14% | 12% | -2 | 16% | 11µM* | 12
O=C1CC(c2ccccc2)CC2=C1C(c1ccccn1)Nc1ccccc1N2 (stereo not given) | -1% | 6% | 0 | -4% | 0% | 25
O=C(O)c1cc(Nc2cc(Cl)c3nonc3c2[N+](=O)[O-])ccc1O | -21% | 1.8µM* | 0 | 7% | -12% | -24
O=C(Nc1ccc2nn(-c3ccccc3)nc2c1)c1cccs1 | 57% | 42% | -1 | 1% | 4.5µM* | 9
COc1ccc2cc3c(N)c(C(=O)NCc4ccco4)sc3nc2c1 | -1% | -12% | 1 | -6% | 5.6µM* | 2
CC(=O)c1cc2c(=O)c3cc(C)ccc3oc2nc1C | 24% | 17% | 0 | 8% | 11µM* | -16
O=C(Nc1cnc2ccccn2c1=O)c1ccc(F)cc1 | 8%[57.1 µM] | 1%[57.1 µM] | 2 | -7% | ? | 6
CC(=O)Nc1ccc(OCc2cccc([N+](=O)[O-])c2)cc1 | 5%[57.1 µM] | 7%[57.1 µM] | 7 | 12% | ? | 5
O=S1(=O)c2c(F)cccc2OC(COCc2ccccc2)CN1C1CCCC1 (stereo not given) | 2% | 24% | -1 | -1% | 0% | 16
CC(Nc1nc(-c2ccncc2)nc2ccccc12)c1ccccc1 (stereo not given) | -3% | 12% | -3 | -13% | -18% | -5
CC1CCN(C(=O)COC(=O)c2ccc3c(c2)OCO3)CC1 | 10%[57.1 µM] | 8%[57.1 µM] | 1 | 3% | 2.5µM* | -21
